The nature of experiment [1]: signal quenchers or enhancers, Cy5 substrate/SSB – biochemical, NIH Clinical Collection, E. coli SSB, artefact control for HCV NS3 helicase inhibitor project (AID 743268; call rule not given here). To be noted: Cy5-oligo bound E. coli SSB, fluorescence interference.
Experiment [2] deals with Hepatitis C virus NS3 helicase. The experiment is described as follows: blockers of NS3h binding to DNA – biochemical, fluorescence polarization, NIH Clinical Collection, primary screen (AID 743270; call rule not given here). To be noted: NS3 helicase binding to Cy5-dT15 DNA, stronger effect = higher value, concentration not given here. On the technique in general: Polarisation of emitted light reports the rotation of a fluorescent probe.

Experiment [3] has as its target Single-stranded DNA-binding protein (Escherichia coli (strain K12)) (UniProt P0AGE0). The experiment can be described thus: SSB-ssDNA binding inhibitors – biochemical, fluorescence polarization, NIH Clinical Collection, counter-screen for HCV NS3 helicase inhibitor project (AID 743271; in the data active = inhibition above about 28%). To be noted: E. coli SSB-DNA binding, stronger effect = higher value, concentration not given here.

The nature of experiment [4]: compounds distorting NS3 helicase fluorescence signal – biochemical, NIH Clinical Collection, artefact control for HCV NS3 helicase inhibitor project (AID 743272; call rule not given here;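 also: HCV NS3 helicase with a Cy5 labelled single stranded DNA probe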). To be noted: fluorescence interference counterscreen, HCV NS3 helicase assay; stronger effect = lower value.
In experiment [5] the target is 6-phosphogluconate dehydrogenase, decarboxylating (Homo sapiens) (UniProt P52209). The experiment can be described thus: inhibition of human phosphogluconate dehydrogenase – biochemical, recombinant enzyme, NADPH absorbance, primary screen (AID 1159550;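 active = at least 20% inhibition of 6-phosphogluconate dehydrogenase activity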). To be noted: recombinant 6PGD, NADPH absorbance 341 nm; at 10 µM; stronger effect = higher value.
Chain of 6-phosphogluconate dehydrogenase, decarboxylating (Homo sapiens) (P52209 whole entry, looked up): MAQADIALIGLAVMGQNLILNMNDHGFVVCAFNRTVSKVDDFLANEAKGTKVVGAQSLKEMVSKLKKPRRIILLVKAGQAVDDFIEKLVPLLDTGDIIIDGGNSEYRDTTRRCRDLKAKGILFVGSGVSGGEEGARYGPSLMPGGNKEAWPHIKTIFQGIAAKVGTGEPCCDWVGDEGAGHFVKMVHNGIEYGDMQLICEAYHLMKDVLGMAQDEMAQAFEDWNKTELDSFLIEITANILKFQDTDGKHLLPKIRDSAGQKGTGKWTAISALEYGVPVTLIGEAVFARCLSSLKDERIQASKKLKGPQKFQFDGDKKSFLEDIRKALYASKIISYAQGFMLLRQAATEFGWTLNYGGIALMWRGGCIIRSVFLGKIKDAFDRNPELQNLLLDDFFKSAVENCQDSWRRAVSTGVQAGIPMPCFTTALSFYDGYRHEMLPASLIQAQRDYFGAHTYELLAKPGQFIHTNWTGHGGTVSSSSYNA
Experiment [6] can be described thus: MELAS cybrid and Rieske KO viability enhancers – cell-based, MELAS cybrids, Rieske KO mouse fibroblasts, CellTiter-Glo, primary screen (AID 1508586;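 active = mean z-score across replicates of 1.96 or higher in either the MELAS or the Rieske mutant cell line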;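 also: z relative to plate mean and SD of compound and empty wells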). To be noted: low glucose.
For experiment [7], the target named is NAD(+) hydrolase SARM1 (Homo sapiens) (UniProt Q6SZW1). The experiment is described as follows: blocking NAD cleavage by SARM1 SAM-TIR – cell lysate, NAD-Glo luminescence (AID 1508614;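 active = compound whose remaining NAD level is above about 45 nM, limit read from the data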;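 also: higher remaining NAD means stronger inhibition of SARM1 NADase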). To be noted: SAM-TIR HEK293T lysate NADase, at 1 µM, stronger effect = higher value.
Chain of NAD(+) hydrolase SARM1 (Homo sapiens) (Q6SZW1 whole entry, looked up, the tested form may be a part): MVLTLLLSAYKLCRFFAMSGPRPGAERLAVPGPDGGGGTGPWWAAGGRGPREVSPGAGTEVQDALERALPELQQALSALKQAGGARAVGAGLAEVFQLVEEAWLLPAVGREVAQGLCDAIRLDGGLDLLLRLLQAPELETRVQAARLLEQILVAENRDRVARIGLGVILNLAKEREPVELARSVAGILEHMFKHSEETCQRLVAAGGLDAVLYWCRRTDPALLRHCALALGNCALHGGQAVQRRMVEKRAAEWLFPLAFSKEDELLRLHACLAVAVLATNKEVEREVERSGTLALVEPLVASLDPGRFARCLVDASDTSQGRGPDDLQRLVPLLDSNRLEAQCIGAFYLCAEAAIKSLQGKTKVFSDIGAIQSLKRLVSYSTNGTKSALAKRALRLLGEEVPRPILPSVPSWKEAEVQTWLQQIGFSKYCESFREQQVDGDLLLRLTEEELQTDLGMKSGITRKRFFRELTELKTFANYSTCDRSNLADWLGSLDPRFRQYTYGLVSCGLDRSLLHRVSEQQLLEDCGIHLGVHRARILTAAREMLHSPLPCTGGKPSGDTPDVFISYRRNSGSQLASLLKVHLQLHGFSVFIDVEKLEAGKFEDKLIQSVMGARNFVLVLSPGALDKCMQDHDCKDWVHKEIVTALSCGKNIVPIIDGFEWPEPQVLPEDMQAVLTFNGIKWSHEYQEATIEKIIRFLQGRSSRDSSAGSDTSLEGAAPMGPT
Experiment [8] addresses Mitogen-activated protein kinase 7 (Homo sapiens) (UniProt Q13164). The experiment is described as follows: Gal4-ERK5 driven luciferase induction – cell-based, HTS, primary screen (AID 1508626;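 active = luciferase signal above three times the same-plate solvent-only control wells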;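 also: luciferase driven by Gal4-ERK5 fusion binding five Gal4 sites before minimal TATA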). To be noted: HeLa Gal4-ERK5 transactivation, 18 h, at 5 µM, stronger effect = higher value.
Experiment [9] in a line: galactose survival enhancers in mitochondrial complex I cybrids – cell-based, galactose medium, ATP luminescence, primary screen (AID 1645843;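 active = z-score of at least 1.8 in each of two replicates, scored against plate mean and spread of sample wells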;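 also: positive z means more ATP and so rescue of galactose-driven cybrid death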). To be noted: complex I mutant cybrid cells, 72 h, stronger effect = higher value.
The next experiment deals with F380Y. The experiment is described as follows: BK channel mutant inhibitors and activators – cell-based, U2OS BacMam, thallium flux, beta subunits, selectivity assay, profiling panel (AID 1259406).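 Also: initial slope of Thallos dye fluorescence rise after thallium is added; log ratio against the mean of 0.3% DMSO vehicle wells on the same plate.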 To be noted: U2OS BacMam BK variants, at 30 µM.
Another experiment relates to F380Y/beta2Delta. The experiment is described as above. To be noted: U2OS BacMam BK variants, at 30 µM.
Experiment [10] concerns the target Calcium-activated potassium channel subunit alpha-1 (Homo sapiens) + Leucine-rich repeat-containing protein 26 (Homo sapiens) (UniProt Q12791+Q2I0M4). Described as above. To be noted: U2OS BacMam BK variants, F380Y/Slo1WT/gamma1, at 30 µM.
For another experiment, the system named is R275C. The experiment is described as above. To be noted: U2OS BacMam BK variants, at 30 µM.
In another experiment the test system is R275C/beta1. Described as above. To be noted: U2OS BacMam BK variants, at 30 µM.
Another experiment has as its system R275C/beta2Delta. Described as above. To be noted: U2OS BacMam BK variants, at 30 µM.
Experiment [11] can be described thus: P. berghei load reduction in hepatocytes – cell-based, HepG2, luciferase luminescence, HepG2 viability, primary screen (AID 624349; in the data active = parasite load remaining mostly below about 12%, no sharp cut-off; inactive = mostly above about 10%;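 also: 100% = mean of DMSO negative control wells on the same plate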). To be noted: P. berghei liver stage in HepG2, luciferase luminescence, concentration not given here; parasite load remaining: stronger effect = lower value; viability: measured here: HepG2 viability without parasites.
A short description of experiment [12]: modulation of C. elegans fzo-1 (AID 1259413; call rule not given here;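 also: fzo-1 mutant C. elegans worms in liquid wells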). To be noted: C. elegans fzo-1 modulator screen, mean read-out; stronger effect = higher value.
A short description of experiment [13]: EMT-state selective cytotoxicity in co-culture – imaging, PC-3E GFP, TEM4-18 mCherry, primary screen (AID 1345086;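 active = compounds killing one labelled cell type while sparing the other, by normalised counts and ratio limits, not self-fluorescent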;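 as to all read-outs here: cells exposed to compound for 72 h before imaging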;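 as to red/green cell ratio (normalised): normalised mesenchymal count divided by normalised epithelial count so high means epithelial killing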). To be noted: PC-3E GFP / TEM4-18 mCherry co-culture, imaging cell counts, at 1 µM; for red/green cell ratio (normalised): actives lie on both sides, counts scaled to control wells, 1 = unselective.
Experiment [14] can be described thus: viability loss with induced miR-34 in A549 – imaging, A549 dox-inducible miR-34, nuclei and caspase counts, primary screen (AID 1347080;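 active = compounds whose cell count with miR-34 switched on is under 0.7 times the count with it off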). To be noted: A549 miR-34 inducible, Hoechst nuclei count, 48 h.
The mark [15] stands for this setting: MELAS cybrid survival, CellTiter-Glo 48 h, stronger effect = higher value.
Setting [16] is: Rieske KO mouse fibroblast survival, CellTiter-Glo 72 h.
The mark [17] stands for this setting: measured here: epithelial PC-3E GFP cell survival.
Where [18] appears, read: measured here: mesenchymal TEM4-18 mCherry cell survival.

Values joined by “and” are separate entries in the source; they are usually repeats but may differ in a detail not shown here. Equal values may be shown once. Active and inactive are the calls of the source.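 The calls were made as follows, unless noted: active = thallium flux through the channel raised or lowered by more than 3 SD from vehicle-only wells, actives on both sides; inactive = the rest.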

Chain of Mitogen-activated protein kinase 7 (Homo sapiens) (Q13164 whole entry, looked up, the tested form may be a part): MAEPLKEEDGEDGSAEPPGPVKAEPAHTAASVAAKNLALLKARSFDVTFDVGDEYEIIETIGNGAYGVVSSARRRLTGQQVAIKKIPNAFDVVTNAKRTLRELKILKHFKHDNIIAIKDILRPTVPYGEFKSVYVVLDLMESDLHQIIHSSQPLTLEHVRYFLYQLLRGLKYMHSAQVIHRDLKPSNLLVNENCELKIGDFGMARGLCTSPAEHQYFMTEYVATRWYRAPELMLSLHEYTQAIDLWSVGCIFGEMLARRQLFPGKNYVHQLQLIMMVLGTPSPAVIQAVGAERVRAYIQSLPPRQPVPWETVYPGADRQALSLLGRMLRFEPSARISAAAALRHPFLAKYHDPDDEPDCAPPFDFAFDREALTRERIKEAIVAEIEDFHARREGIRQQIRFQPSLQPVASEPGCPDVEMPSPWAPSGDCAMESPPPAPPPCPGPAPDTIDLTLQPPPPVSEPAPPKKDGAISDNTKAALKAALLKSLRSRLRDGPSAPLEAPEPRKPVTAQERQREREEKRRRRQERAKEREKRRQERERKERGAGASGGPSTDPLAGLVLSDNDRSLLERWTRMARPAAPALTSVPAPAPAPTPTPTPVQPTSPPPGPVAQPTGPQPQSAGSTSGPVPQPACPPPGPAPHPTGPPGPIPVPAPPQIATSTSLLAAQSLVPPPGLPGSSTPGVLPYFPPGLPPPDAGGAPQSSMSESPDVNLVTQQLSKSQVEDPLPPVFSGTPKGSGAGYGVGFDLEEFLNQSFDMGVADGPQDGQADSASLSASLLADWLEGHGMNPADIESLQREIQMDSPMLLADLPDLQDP
Chain of Calcium-activated potassium channel subunit alpha-1 (Homo sapiens) + Leucine-rich repeat-containing protein 26 (Homo sapiens) (Q2I0M4 whole entry, looked up, one chain of several): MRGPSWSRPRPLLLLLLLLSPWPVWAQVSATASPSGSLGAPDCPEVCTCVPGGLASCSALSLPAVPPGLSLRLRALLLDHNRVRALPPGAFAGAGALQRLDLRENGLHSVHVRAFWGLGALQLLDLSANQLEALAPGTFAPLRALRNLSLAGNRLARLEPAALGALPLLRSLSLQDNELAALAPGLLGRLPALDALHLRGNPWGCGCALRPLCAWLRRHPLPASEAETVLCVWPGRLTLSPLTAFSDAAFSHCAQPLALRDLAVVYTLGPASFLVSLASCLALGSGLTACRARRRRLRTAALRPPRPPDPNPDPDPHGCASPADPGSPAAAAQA

What is called inhibition is the change of the read-out against control, counted positive when it falls. Take `C[C@]12CC[C@@H]3c4ccc(O)cc4CC[C@H]3[C@@H]1CC[C@@H]2O`: the fluorescence ratio in [1] was 1 (inactive); in experiment [4], 0.97 (inactive). The figures for the inhibition in experiment [2], in experiment [3] and in experiment [5] were 2.77% (inactive), -0.87% (inactive) and -7.69% (inactive), respectively. The z-score was 1.01 (inactive) and 0.292 (inactive) in [6] (setting [15]); -0.193 and 1.1 in [6] (setting [16]); 0.115 (inactive) and -0.055 (inactive) in experiment [9]. For the same compound, in [7], the remaining NAD was 10 nM (inactive). Further, the luciferase signal in experiment [8] is 184 AU (inactive). In addition, the log fold change Tl+ flux is 0.0249 (inactive) in the experiment with F380Y; -0.0581 (inactive) with F380Y/beta2Delta; 0.072 (inactive) in experiment [10]; 0.021 (inactive) with R275C; 0.0222 (inactive) with R275C/beta1; -0.0294 (inactive) in the experiment on R275C/beta2Delta.

By viability is commonly meant a read-out of living cells in per cent, often relative to untreated cells. Consider `COc1ccc(-c2oc3c(CC=C(C)C)c(O[C@@H]4O[C@H](CO)[C@@H](O)[C@H](O)[C@H]4O)cc(O)c3c(=O)c2O[C@@H]2O[C@@H](C)[C@H](O)[C@@H](O)[C@H]2O)cc1`, for which the parasite load remaining in experiment [11] was 70.8% (inactive). Also, in [11], the viability turned out to be 68.9%. The fluorescence ratio in [1] was 1 (inactive); in experiment [4], 0.98 (inactive). In addition, the inhibition was -9.9% (inactive) in [2], -2.41% (inactive) in [3] and 4.03% (inactive) in experiment [5]. Besides, the mean signal in experiment [12] is 233 (inactive). Besides, in [13], the red/green cell ratio (normalised) was 1.12 (inactive). The normalised cell number turned out to be 1.01 in experiment [13] (setting [17]) and 1.13 in experiment [13] (setting [18]). Besides, in [8], the luciferase signal was 48 AU (inactive). In addition, the log fold change Tl+ flux in the experiment with F380Y is 0.00269 (inactive); with F380Y/beta2Delta, -0.0493 (inactive); in experiment [10], -0.0341 (inactive); in the experiment with R275C it was -0.04 (inactive); in the experiment on R275C/beta1, 0.009 (inactive); in the experiment on R275C/beta2Delta, -0.0522 (inactive).

On to `O=C(O)[C@H](O)[C@@](O)(Cc1ccc(O)cc1)C(=O)O`, for which the inhibition in [5] was 12.5% (inactive). Also, in experiment [13], the red/green cell ratio (normalised) is 1.3 (inactive). Besides, the normalised cell number in [13] (setting [17]) turned out to be 0.73; in experiment [13] (setting [18]), 0.94.

For `CC(=O)OCC(=O)[C@@]1(O)CC[C@H]2[C@@H]3CCC4=CC(=O)CC[C@]4(C)[C@H]3[C@@H](O)C[C@@]21C`, the parasite load remaining in experiment [11] is 82.4% (inactive) and 26% (inactive). For the same compound, in [11], the viability is 130% and 68%. Further, the fluorescence ratio in experiment [1] and in experiment [4] was 0.96 (inactive) each time. Moreover, the inhibition in experiment [2] was -0.45% (inactive); in experiment [3], 1.81% (inactive); in [5], 8.37% (inactive). In addition, the fold change in experiment [14] (stronger effect = lower value, cell number ratio, induced over uninduced) was 0.933 (inactive) and 0.77 (inactive); in experiment [14] (measured here: relative caspase fold change +Dox/-Dox) it was 0.523 and 1.29. The cell count is 7330 and 6560 in [14] (measured here: total cells with miR-34 induction, stronger effect = lower value); 7860 and 8520 in experiment [14] (measured here: total cells without miR-34 induction). Also, the z-score is 0.499 (inactive) and 0.396 (inactive) in [6] (setting [15]); 0.874 and 1.08 in experiment [6] (setting [16]); -0.03 (inactive) and 0.39 (inactive) in experiment [9]. Moreover, the remaining NAD in experiment [7] is 10 nM (inactive). In addition, the luciferase signal in experiment [8] is 36 AU (inactive). Besides, the log fold change Tl+ flux in the experiment on F380Y is -0.0118 (inactive); in the experiment on F380Y/beta2Delta, 0.0163 (inactive); in [10], 0.0135 (inactive); with R275C, -0.0512 (inactive); in the experiment on R275C/beta1, -0.0363 (inactive); in the experiment with R275C/beta2Delta, -0.0239 (inactive).

Values taken from PubChem BioAssay.
